# Counter-ions that a name gives are not always drawn.
# Test system: Danio rerio larvae (5 dpf)
# Experiment: activity during period 15 (no stimuli), difference vs DMSO (percentage points (treated minus DMSO)); higher = more of the behaviour than the DMSO vehicle control
# Conditions: 10 µM; exposure time: 3 h pre-incubation + 3 h imaging
# Procedure: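 5-dpf wild-type zebrafish larvae were imaged in 96-well plates. They were treated with 190 Tocris FDA-approved drugs at 10 µM (1 µl/ml DMSO) for 3 h before and 3 h during imaging at 28.5 °C, 48 larvae per drug. Automated image analysis gave % time moving and optomotor responses. Values are drug group mean minus DMSO vehicle mean (n=844), in percentage points, for 10 behaviours.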
row,Compound,activity during period 15
1,O=c1[nH]c2ccccc2n1C1CCN(CCCC(c2ccc(F)cc2)c2ccc(F)cc2)CC1 [Pimozide],-8.89
2,COc1cc2c(cc1OC)C1CC(=O)C(CC(C)C)CN1CC2 (configuration not stated) [Tetrabenazine],3.06
3,C=CCN1C[C@H](C(=O)N(CCCN(C)C)C(=O)NCC)C[C@@H]2c3cccc4[nH]cc(c34)C[C@H]21 [Cabergoline],-8.5
4,COc1ccc(C(CN(C)C)C2(O)CCCCC2)cc1 (configuration not stated) [Venlafaxine hydrochloride],-20.4
5,CC(C)C[C@H]1C(=O)N2CCC[C@H]2[C@]2(O)O[C@](NC(=O)[C@@H]3C=C4c5cccc6[nH]c(Br)c(c56)C[C@H]4N(C)C3)(C(C)C)C(=O)N12 [Bromocriptine mesylate],3.6
6,CC[C@@H](C(N)=O)N1CCCC1=O [Levetiracetam],4.21
7,Cc1cccc([C@H](C)c2c[nH]cn2)c1C [Dexmedetomidine hydrochloride],-35.2
8,CC(O)(CS(=O)(=O)c1ccc(F)cc1)C(=O)Nc1ccc(C#N)c(C(F)(F)F)c1 (configuration not stated) [Bicalutamide],5.81
9,N[C@@H]1C[C@H]1c1ccccc1 [Tranylcypromine hydrochloride],-10.3
10,C=C1C[C@@H]2[C@H](CC[C@]3(C)C(=O)CC[C@@H]23)[C@@]2(C)C=CC(=O)C=C12 [Exemestane],-15.7
11,CCN(C)C(=O)Oc1cccc([C@H](C)N(C)C)c1 [Rivastigmine tartrate],-7.13
12,CN1C[C@H](C(=O)N[C@]2(C)O[C@@]3(O)[C@@H]4CCCN4C(=O)[C@H](Cc4ccccc4)N3C2=O)C[C@@H]2c3cccc4[nH]cc(c34)C[C@H]21 [Dihydroergotamine mesylate],1.37
